Reference: ChEMBL document CHEMBL5308541, “MAIP: An Open-Source Tool to Enrich High-Throughput Screening Output and Identify Novel, Druglike Molecules with Antimalarial Activity” (ACS Med Chem Lett, 2023)
The whole screen tested about 150,000 compounds, of which about 540 (0.36%) showed an effect of 50% or more. For the sample, strong results were picked, then their nearest neighbours and some compounds at random.

tested on: Plasmodium falciparum; experiment: Primary screen in NF54 nanoGlo assay, in single point, at 2uM, 72h; a lower Z score goes with more inhibition; assay type: functional, Erythrocyte; details: timepoint 72 hour

In order of rising “% Inhibition” value:
1. Cc1cccc2c(-c3ccc(N4CCN(C)CC4)nn3)c[nH]c12  -16%
2. CN1CC(=O)N2C[C@@H](NC(=O)c3cccc(-c4ccc(N)nc4)c3)C[C@H]2C1=O  -16%
3. Cc1cc(NCCCN2CCC(C(=O)O)CC2)nc2ccccc12  -15%
4. CNC(=O)[C@@H]1CC2(CCN(CC3CCCCC3)CC2)CN1c1ccc(C#N)c(C(F)(F)F)c1  -15%
5. FC(F)(F)Oc1cccc(CNC2CCN(C3CC3)CC2)c1  -13%
6. O[C@@H]1CCCCC[C@H]1Nc1cccc(-n2ccnc2)n1  -11%
7. Cc1cc(=O)n(CCN2CCN(C(=O)c3ccc[nH]3)CC2)c(=O)[nH]1  -9%
8. O=C1CN(C2CCN(CC3CCCCC3)CC2)[C@]2(CCOC2)CN1Cc1ccccc1  -8%
9. Cc1csc(=O)n1Cc1nnc(C(C)C)o1  -8%
10. COCC(O)CN1CCC(NC2CCCNc3ccccc32)CC1 (stereo not given)  -7%
11. Cc1cc(=O)[nH]c(-n2nc(C)cc2NC(=O)[C@H](C)n2nc3c(cc2=O)CCC3)n1  -7%
12. C[C@@H](c1cccc(-c2nccc3ncccc23)c1)N1CCCC1  -7%
13. NC(=O)[C@H]1CCCN(CCCNc2cc(C(F)(F)F)nc(N3CCCC3)n2)C1  -5%
14. Fc1ccccc1-c1nnc2ccc(NCc3ccccc3OC3CCCC3)nn12  -5%
15. CCN(C)CC(O)CN1CCC(Oc2cccnc2N2CCCC2)C1 (stereo not given)  -5%
16. Cc1cccc([C@@H](C)CNC2CCN(CCN3CCOCC3)CC2)c1  -4%
17. COc1ccc2[nH]c(CN3CCC[C@H](N4CCN(c5ccccc5)CC4)C3)c(C)c2c1  -4%
18. Fc1ccc2c(CCNCc3cnn(-c4ccccc4)c3)c[nH]c2c1  -3%
19. O=C(c1cccc(OCCc2ccccc2)c1)N1CC2COCCC2(C(=O)O)C1 (stereo not given)  -3%
20. CCN1CCN(CC2CN(C/C=C/c3ccc(OC)cc3)CC2CO)CC1 (stereo not given)  -3%
21. Cc1cc(N2CCC(NCCc3cnn(-c4ccccc4)c3)CC2)nc(N)n1  -2%
22. Cc1cnccc1NCCNCc1nc2ccccc2[nH]1  -2%
23. O=C1c2cccc3cccc(c23)C(=O)N1CCc1nc2ccccc2s1  -1%
24. CN(C)c1nc(N2CCC(N3CCN(CCO)CC3)CC2)ncc1F  -1%
25. COc1ccc(C(O)CNC2CCc3ccc(F)cc32)cc1 (stereo not given)  0%
26. Cc1n[nH]nc1C(=O)Nc1ccc2[nH]c(-c3cccc(F)c3)nc2c1  1%
27. CNC(=O)CN1CCC(Nc2ncnc3ccc(C(C)C)cc23)CC1  2%
28. CCN1CCN([C@H]2CCN(c3nccc4nccnc34)C2)CC1  2%
29. O=C(c1cc(-c2ccccc2)[nH]n1)N1CCC(c2nc3cc(C(F)(F)F)ccc3s2)CC1  3%
30. CCn1nc(C(C)C)cc1C(=O)Nc1ccc(CC(=O)NC2CC2)cc1  3%
31. CN1CCN(CC[C@H]2CCCCN2Cc2cnn(-c3ccc(F)cc3)c2)CC1  3%
32. Cc1cc(=O)[nH]c(-n2nc(C)cc2NC(=O)C(=O)N2CCC[C@H](C)C2)n1  4%
33. Nc1cc(N2CCC(N3CCc4ccccc4C3)CC2)nc(N2CCOCC2)n1  5%
34. CN1CCC(N2CCC(NCc3cccc4nsnc34)CC2)CC1  14%
35. Cc1cnccc1NCCNc1nc(C(C)(C)C)nc2c1cnn2C  20%
36. CCN1CCN(c2ccccc2CNCCC2CCN(C)CC2)CC1  27%
37. C[C@@H](c1cccc(-c2nc3cc(C#N)ccc3[nH]2)c1)N(C)C  27%
38. Cc1ccc2nc(CCCNC3CCN(c4cc(C)nc(N)n4)CC3)oc2c1  40%
39. CCN1CCC[C@H](Nc2cccc(-n3ccnc3)n2)C1  46%
40. Cn1cc(-c2cncc(C(=O)NC3CCN(c4cccc(F)c4)CC3)c2)cn1  50%
41. COc1ccc2[nH]cc(C3=CCN(c4ccc5nnc(-c6ccccc6F)n5n4)CC3)c2c1  51%
42. CN(C)Cc1cccc(CCNCc2csc(-c3ccc(C(F)(F)F)cc3)n2)c1  51%
43. Nc1cc(N2CCC(c3nc4cc(F)ccc4[nH]3)CC2)nc(N2CCOCC2)n1  52%
44. Cc1cc(N2CCC(NCCCN3CCCc4ccccc43)CC2)nc(N)n1  53%
45. COc1ccc2cc(-c3cc(N)ccn3)[nH]c2c1  54%
46. CN(C)C1(CNc2nc(C(F)(F)F)nc3cc4c(cc23)OCO4)CCCCCC1  54%
47. COc1ccc2c(C)cc(NCCCN3CCC[C@H](C(N)=O)C3)nc2c1  57%
48. c1ccc(CN2CCC(CCNC[C@@H]3CCCN4CCCC[C@H]34)CC2)cc1  57%
49. Cc1ccc2nc(-c3cccc(NC(=O)c4ccc(OC(F)(F)F)c(Cl)c4)c3)[nH]c2n1  57%
50. CN(C)C1(CNc2nc(C(F)(F)F)nc3cc(F)ccc23)CCCCCC1  61%
51. Cn1nnc(C(=O)N2CCCCC23CCCCCC3)n1  64%
52. Cc1cc(NC[C@H](O)COc2ccc(F)cc2)nc2ccccc12  68%
53. Cc1sc2nc(-c3ccccn3)nc(NCCc3nccn3C)c2c1-c1ccccc1  71%
54. CCCc1cccc(CNC2CCN(C3CCN(C)CC3)CC2)c1  76%
55. Cc1cc(N2CC3COCCC3(C(=O)O)C2)nc2ccc(F)cc12 (stereo not given)  76%
56. Cc1cnccc1NCCNCc1ccc(OC(C)C)c(Cl)c1  79%
57. c1ccc2c(CNCCC3CCN(c4ccncc4)CC3)csc2c1  80%
58. N#Cc1ccc(N2C[C@H](COCC3CC3)C3(CCN(Cc4cccc(O)c4)CC3)C2)cc1C(F)(F)F  82%
59. CN(C)C1CCN(CCN[C@H]2CCc3ccc(F)cc32)CC1  87%
60. Fc1ccc(-n2cc(CNCCC3CCN(c4ccncc4)CC3)cn2)cc1  91%
61. COc1ccc2nc(C)cc(NCc3cccc(NC(=O)c4ccco4)c3)c2c1  93%
62. O[C@H]1CCN(Cc2ccccc2CNc2cccc(-n3ccnc3)n2)C1  94%
63. Cc1ccccc1CN1CCC(CNc2c3c(nc4ccccc24)CCC3)CC1  94%
64. CCN1CCN([C@H]2CCN(c3ccnc4ccncc34)C2)CC1  96%
65. CC(C)CCOc1ccc2[nH]c(-c3cc(N4CCC[C@@H]4CS(C)(=O)=O)ccn3)cc2c1  97%
66. COC(=O)c1cn(CCNc2ccnc3cc(Cl)ccc23)cc2c(O)nnc1-2  97%
67. C[C@@H](CNC1CCN(C2CCN(C)CC2)CC1)c1cccc(Cl)c1  97%
68. Brc1ccc2[nH]c3c(c2c1)CCCC3NC1CCc2[nH]cnc2C1 (stereo not given)  98%
69. CCOc1cc2nccc(N3C[C@H]4CN(C)C[C@H]4C3)c2cc1OCC  99%
70. CCN1C[C@H](Nc2nc(C)nc3sccc23)[C@@H](OC)C1  99%

In order of falling Z score:
1. Cc1cccc2c(-c3ccc(N4CCN(C)CC4)nn3)c[nH]c12  2.75
2. CNC(=O)[C@@H]1CC2(CCN(CC3CCCCC3)CC2)CN1c1ccc(C#N)c(C(F)(F)F)c1  2.59
3. CN1CC(=O)N2C[C@@H](NC(=O)c3cccc(-c4ccc(N)nc4)c3)C[C@H]2C1=O  2.42
4. Cc1cc(NCCCN2CCC(C(=O)O)CC2)nc2ccccc12  2.33
5. FC(F)(F)Oc1cccc(CNC2CCN(C3CC3)CC2)c1  2.24
6. Cc1cc(=O)n(CCN2CCN(C(=O)c3ccc[nH]3)CC2)c(=O)[nH]1  1.92
7. O[C@@H]1CCCCC[C@H]1Nc1cccc(-n2ccnc2)n1  1.62
8. Cc1csc(=O)n1Cc1nnc(C(C)C)o1  1.5
9. Cc1cc(=O)[nH]c(-n2nc(C)cc2NC(=O)[C@H](C)n2nc3c(cc2=O)CCC3)n1  1.4
10. O=C1CN(C2CCN(CC3CCCCC3)CC2)[C@]2(CCOC2)CN1Cc1ccccc1  1.39
11. COCC(O)CN1CCC(NC2CCCNc3ccccc32)CC1 (stereo not given)  1.28
12. C[C@@H](c1cccc(-c2nccc3ncccc23)c1)N1CCCC1  1.08
13. CCN(C)CC(O)CN1CCC(Oc2cccnc2N2CCCC2)C1 (stereo not given)  1.05
14. NC(=O)[C@H]1CCCN(CCCNc2cc(C(F)(F)F)nc(N3CCCC3)n2)C1  0.88
15. Fc1ccccc1-c1nnc2ccc(NCc3ccccc3OC3CCCC3)nn12  0.8
16. Fc1ccc2c(CCNCc3cnn(-c4ccccc4)c3)c[nH]c2c1  0.71
17. CCN1CCN(CC2CN(C/C=C/c3ccc(OC)cc3)CC2CO)CC1 (stereo not given)  0.7
18. Cc1cccc([C@@H](C)CNC2CCN(CCN3CCOCC3)CC2)c1  0.67
19. COc1ccc2[nH]c(CN3CCC[C@H](N4CCN(c5ccccc5)CC4)C3)c(C)c2c1  0.66
20. O=C(c1cccc(OCCc2ccccc2)c1)N1CC2COCCC2(C(=O)O)C1 (stereo not given)  0.52
21. Cc1cc(N2CCC(NCCc3cnn(-c4ccccc4)c3)CC2)nc(N)n1  0.43
22. Cc1cnccc1NCCNCc1nc2ccccc2[nH]1  0.37
23. CN(C)c1nc(N2CCC(N3CCN(CCO)CC3)CC2)ncc1F  0.13
24. O=C1c2cccc3cccc(c23)C(=O)N1CCc1nc2ccccc2s1  0.09
25. COc1ccc(C(O)CNC2CCc3ccc(F)cc32)cc1 (stereo not given)  0.04
26. Cc1n[nH]nc1C(=O)Nc1ccc2[nH]c(-c3cccc(F)c3)nc2c1  -0.2
27. CCN1CCN([C@H]2CCN(c3nccc4nccnc34)C2)CC1  -0.37
28. O=C(c1cc(-c2ccccc2)[nH]n1)N1CCC(c2nc3cc(C(F)(F)F)ccc3s2)CC1  -0.4
29. CNC(=O)CN1CCC(Nc2ncnc3ccc(C(C)C)cc23)CC1  -0.48
30. CN1CCN(CC[C@H]2CCCCN2Cc2cnn(-c3ccc(F)cc3)c2)CC1  -0.51
31. Cc1cc(=O)[nH]c(-n2nc(C)cc2NC(=O)C(=O)N2CCC[C@H](C)C2)n1  -0.54
32. CCn1nc(C(C)C)cc1C(=O)Nc1ccc(CC(=O)NC2CC2)cc1  -0.75
33. Nc1cc(N2CCC(N3CCc4ccccc4C3)CC2)nc(N2CCOCC2)n1  -0.91
34. CN1CCC(N2CCC(NCc3cccc4nsnc34)CC2)CC1  -2.08
35. Cc1cnccc1NCCNc1nc(C(C)(C)C)nc2c1cnn2C  -3.05
36. CCN1CCN(c2ccccc2CNCCC2CCN(C)CC2)CC1  -4.06
37. C[C@@H](c1cccc(-c2nc3cc(C#N)ccc3[nH]2)c1)N(C)C  -4.6
38. Cc1ccc2nc(CCCNC3CCN(c4cc(C)nc(N)n4)CC3)oc2c1  -6.03
39. CCN1CCC[C@H](Nc2cccc(-n3ccnc3)n2)C1  -6.91
40. Cc1cc(N2CCC(NCCCN3CCCc4ccccc43)CC2)nc(N)n1  -8.02
41. CN(C)C1(CNc2nc(C(F)(F)F)nc3cc4c(cc23)OCO4)CCCCCC1  -8.21
42. COc1ccc2c(C)cc(NCCCN3CCC[C@H](C(N)=O)C3)nc2c1  -8.7
43. COc1ccc2[nH]cc(C3=CCN(c4ccc5nnc(-c6ccccc6F)n5n4)CC3)c2c1  -8.85
44. CN(C)C1(CNc2nc(C(F)(F)F)nc3cc(F)ccc23)CCCCCC1  -9.21
45. c1ccc(CN2CCC(CCNC[C@@H]3CCCN4CCCC[C@H]34)CC2)cc1  -10.03
46. Nc1cc(N2CCC(c3nc4cc(F)ccc4[nH]3)CC2)nc(N2CCOCC2)n1  -10.32
47. Cn1cc(-c2cncc(C(=O)NC3CCN(c4cccc(F)c4)CC3)c2)cn1  -10.8
48. CN(C)Cc1cccc(CCNCc2csc(-c3ccc(C(F)(F)F)cc3)n2)c1  -11.09
49. COc1ccc2cc(-c3cc(N)ccn3)[nH]c2c1  -11.7
50. Cc1cc(NC[C@H](O)COc2ccc(F)cc2)nc2ccccc12  -11.87
51. Cc1ccc2nc(-c3cccc(NC(=O)c4ccc(OC(F)(F)F)c(Cl)c4)c3)[nH]c2n1  -12.27
52. Cc1cc(N2CC3COCCC3(C(=O)O)C2)nc2ccc(F)cc12 (stereo not given)  -13.26
53. Cn1nnc(C(=O)N2CCCCC23CCCCCC3)n1  -13.81
54. Cc1sc2nc(-c3ccccn3)nc(NCCc3nccn3C)c2c1-c1ccccc1  -14.01
55. O[C@H]1CCN(Cc2ccccc2CNc2cccc(-n3ccnc3)n2)C1  -14.28
56. N#Cc1ccc(N2C[C@H](COCC3CC3)C3(CCN(Cc4cccc(O)c4)CC3)C2)cc1C(F)(F)F  -14.34
57. CCN1CCN([C@H]2CCN(c3ccnc4ccncc34)C2)CC1  -14.59
58. CN(C)C1CCN(CCN[C@H]2CCc3ccc(F)cc32)CC1  -15.32
59. Fc1ccc(-n2cc(CNCCC3CCN(c4ccncc4)CC3)cn2)cc1  -15.93
60. Cc1ccccc1CN1CCC(CNc2c3c(nc4ccccc24)CCC3)CC1  -16.23
61. CCCc1cccc(CNC2CCN(C3CCN(C)CC3)CC2)c1  -16.27
62. Cc1cnccc1NCCNCc1ccc(OC(C)C)c(Cl)c1  -17.03
63. c1ccc2c(CNCCC3CCN(c4ccncc4)CC3)csc2c1  -17.16
64. C[C@@H](CNC1CCN(C2CCN(C)CC2)CC1)c1cccc(Cl)c1  -17.23
65. COc1ccc2nc(C)cc(NCc3cccc(NC(=O)c4ccco4)c3)c2c1  -18.52
66. COC(=O)c1cn(CCNc2ccnc3cc(Cl)ccc23)cc2c(O)nnc1-2  -19.19
67. Brc1ccc2[nH]c3c(c2c1)CCCC3NC1CCc2[nH]cnc2C1 (stereo not given)  -19.51
68. CC(C)CCOc1ccc2[nH]c(-c3cc(N4CCC[C@@H]4CS(C)(=O)=O)ccn3)cc2c1  -20.97
69. CCOc1cc2nccc(N3C[C@H]4CN(C)C[C@H]4C3)c2cc1OCC  -21.22
70. CCN1C[C@H](Nc2nc(C)nc3sccc23)[C@@H](OC)C1  -21.25
